The list is not random: actives were taken first. Their share in the collection is about 2%.
S1P3 antagonist: antagonists of human S1P3 receptor | inhibition, % at 4.98 µM | CHO S1P3 NFAT-BLA reporter, FRET fluorescence, antagonist mode | 170,000 tested, 0.27% active;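 active means inhibition above the plate cutoff, the mean inhibition of test wells on that plate plus 3 SD, cut at about 28% in these data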;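 further: cells challenged with S1P at its EC80 of 0.8 µM; blue over green emission ratio from cleaved BLA substrate after 4 h stimulation; 0% = S1P-stimulated wells and 100% = unstimulated DMSO-only wells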
Target sequence (Q99500 whole entry, looked up): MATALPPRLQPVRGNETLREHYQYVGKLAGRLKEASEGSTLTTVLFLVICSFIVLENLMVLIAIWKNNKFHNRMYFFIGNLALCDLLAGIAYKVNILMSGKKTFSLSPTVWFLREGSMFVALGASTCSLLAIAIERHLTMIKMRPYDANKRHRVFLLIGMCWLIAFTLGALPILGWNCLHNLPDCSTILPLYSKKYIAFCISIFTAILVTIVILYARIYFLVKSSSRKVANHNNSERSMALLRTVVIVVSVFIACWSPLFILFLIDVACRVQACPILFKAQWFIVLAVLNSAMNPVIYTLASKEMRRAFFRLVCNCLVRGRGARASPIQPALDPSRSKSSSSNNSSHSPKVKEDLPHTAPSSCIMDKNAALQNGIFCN
S1P4 antagonist: blocks the human S1P4 receptor | O95977 | S1P4-expressing cells, antagonist mode, reporter read-out | inhibition, % at 4.98 µM | 220,000 tested, 0.26% active; in the data active means inhibition above about 29%;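 further: 0% = wells stimulated with agonist and 100% = vehicle wells without agonist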
PGE2 EP2 inh: inhibitors of human EP2 prostaglandin E2 receptor; P43116; C6 glioma cells expressing human EP2, cAMP TR-FRET; cells stimulated with saturating PGE2; inhibition, % at 25 µM; 260,000 tested, 0.52% active;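 active means percent inhibition above 40 after rounding to a whole number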;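 further: rat C6 glioma host cells with rolipram phosphodiesterase inhibitor present; the protocol text gives 20 µM as final concentration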
EP2 modulator: EP2 receptor (human) modulation; EP2-expressing cells, cAMP HTRF FRET, PGE2 co-stimulation; induction, % at 25 µM; 260,000 tested, 0.83% active; AID 940;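 active means compounds whose cAMP rise, as percent of the full-agonist control response, exceeds 60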;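 further: rat C6 glioma line stably carrying human EP2 under a CMV promoter; the protocol text gives 20 µM as final concentration; 100% = response of wells given 1 µM PGE2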
S1P4 ag: activates the human S1P4 receptor; activation, % at 4.98 µM; O95977; 220,000 tested, 0.35% active; S1P4-expressing cell line, agonist reporter assay; in the data active means activation above about 11%;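 further: 0% = DMSO vehicle and 100% = reference agonist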
Numbers without * were called inactive; · = no result given; ! = not confirmed by another sample.

SMILES | S1P3 antagonist | S1P4 antagonist | PGE2 EP2 inh | EP2 modulator | S1P4 ag
CCC(=O)Nc1cccc(NC(=O)c2cccc([N+](=O)[O-])c2)c1 | · | 2 | 12 | -3 | -2
C[C@@H]1CC=C[C@H]2[C@H]1C(=O)N(Cc1ccccc1)[C@H]2c1ccc(C(F)(F)F)cc1 | · | · | 8 | 61* | ·
COCCn1c(COc2ccc(Cl)cc2)nnc1SCC(N)=O | 62* | -12 | 6 | 11 | 0
CCOC(=O)c1cccc(NC(=O)CSc2nnc3c(C)cc4cc5c(cc4n23)OCO5)c1 | · | · | 48* | 3 | ·
Cc1ccc(CS(=O)(=O)CCC(=O)NCCCN2CCCC2)cc1 | 82* | -15 | 17 | 11 | 1
Cc1cccc2cc(CN(CCO)C(=O)Nc3ccccc3F)c(=O)[nH]c12 | · | · | 13 | -24 | ·
O=C1c2cccc3cccc(c23)C(=O)N1c1nccs1 | 14 | 5 | 1 | 34 | 3
CN(C)CCN[C@@H]1CCN(Cc2cccc(F)c2)C[C@H]1O | · | · | 0 | 0 | ·
CC1CCc2c(sc3ncn4c(SCC(=O)Nc5ccccc5)nnc4c23)C1 (centres undefined) | · | · | 10 | 5 | ·
CC(C)n1c(=S)[nH]c2scc(-c3cccs3)c2c1=O | -9 | 0 | 71* | -19 | 0
CCc1ccc(CN(Cc2ccco2)C(=O)c2cc3ccccc3oc2=O)cc1 | · | · | 8 | -67 | ·
COc1ccc(-n2nnnc2SCC(=O)NCCc2ccccc2)c(OC)c1 | · | · | 15 | -58 | ·
O=C(CCCSc1nc(-c2ccco2)cc(C(F)(F)F)n1)Nn1cnnc1 | · | · | 9 | -41 | ·
OC(CN1CCC2(CC1)CC(O)c1cc(Cl)ccc1O2)c1ccc(Cl)cc1 (centres undefined) | · | · | 10 | -67 | ·
CC1(C)Cc2ccccc2-c2nnc(SCC(=O)N3CCCCC3)n21 | · | · | 11 | -47 | ·
Cc1ccccc1C1=NC(C(F)(F)F)(C(F)(F)F)c2c(n(C)c(=O)n(C)c2=O)N1 | -1 | -19 | 9 | -8 | 0
CCc1nc(N2CCCC(C)C2)c2oc3ccccc3c2n1 (centres undefined) | 18 | -2 | 7 | 61* | 2
CC1=NOC(=O)/C1=C\c1ccc(-c2cc(Cl)ccc2Cl)o1 | · | 4 | 61* | -15 | -2
CCOC(=O)c1oc2ccccc2c1NC(=O)c1cccc(OC)c1 | 21 | -17 | 5 | 63* | 1
c1ccc(CNc2nc(NCc3ccccc3)c3ccccc3n2)cc1 | -6 | 17 | 95* | -54 | -1
CCc1cc2cc3c(cc2nc1SCC(=O)Nc1cc(OC)cc(OC)c1)OCO3 | · | · | 12 | 69* | ·
Cc1ccc(OCc2nnc(SCC#N)n2C)cc1 | · | · | 16 | -44 | ·
O=S(=O)(O)[C@@H](CO)c1ccccc1 (tested in a mixture with another compound) | · | · | 49* | 24 | ·
Cc1cc(-c2sccc2Br)nc(-n2cccc2)n1 | -12 | -12 | 16 | 65* | -1
N=c1c(C(=O)NCc2cccnc2)cc2c(=O)n3ccccc3nc2n1Cc1ccccc1 | · | · | 25 | -102 | ·
SMILES | S1P3 antagonist | S1P4 antagonist | PGE2 EP2 inh | EP2 modulator | S1P4 ag
CCOC(=O)CCN(Cc1cccs1)S(=O)(=O)c1ccc(Cl)cc1 | · | 7 | 8 | 61* | 0
O=C(Nc1nc(-c2nc3ccccc3s2)cs1)C1COc2ccccc2O1 (centres undefined) | -26 | -27 | 42* | -43 | 0
O=C(CSc1nnc(-c2ccccc2)o1)N(C1CCCCC1)C1CCCCC1 | · | · | 16 | 76* | ·
COc1ccc(C(=O)Nc2cc(-c3nc4ccc(C)cc4o3)ccc2C)cc1OC | · | · | 8 | 6 | ·
CCN(CC)P(=O)(Nc1ccc(C)cc1Br)c1ccc(N(C)C)cc1NC(=O)c1ccco1 (centres undefined) | 11 | -2 | 15 | 65* | 0
CCOP(=O)(OCC)c1nc(-c2ccc(OC)cc2)oc1N1CCOCC1 | 8 | -15 | 1 | 8 | 0
CCn1c2ccc(F)cc2c2n[nH]c(=S)nc21 | · | · | 14 | -22 | ·
Cc1occc1-c1nnc(SCC(=O)N2CCN(c3ccccc3F)CC2)n1C | -19 | -16 | 7 | 75*! | 2
Cc1ccc(CC(=O)NC(C)c2nc(-c3cccnc3)n[nH]2)cc1 (centres undefined) | · | · | 9 | -14 | ·
COc1cc(C)c(NC(=S)Nc2ccc(C)c(Cl)c2)cc1OC | 1 | 0 | 15 | -50 | 1
CN1CCN(c2nc(-c3ccccc3)nc(-c3ccccc3)c2C#N)CC1 | -11 | -20 | 1 | 36 | 2
CCOC(=O)C(C)n1cnc2sc(-c3ccccc3)cc2c1=O (centres undefined) | · | · | 16 | -109 | ·

High-throughput results: PubChem, several laboratories
